Structures are written as SMILES.
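Also: KINOMEscan kinase panel screen.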

One test deals with S6K1. The conditions noted are these: concentration: 1 μM,replicates: in singlicate; n = 1.
Turning to `Cc1ccc(Nc2ccnc(Nc3ccc4c(c3)CS(=O)(=O)C4)n2)cc1O.Cl` [GW579362], the “%Inh” value is 1%. `Cl.Cl.NC[C@H](CC1CCCCC1)NC(=O)c1ccc(-c2ccnc3[nH]ccc23)s1` [GSK1581428]: the “%Inh” value is 93%.

In the case of `Cc1n[nH]c2cc(Nc3ccnc(Nc4cccc(CN5CCOCC5)c4)n3)ccc12` [GW682569], the “%Inh” value is on record as 0%.

The subject of the next test is SBK1. The following applies: concentration: 1 μM,replicates: in singlicate; n = 1.
Take `COc1cccc(C2=C(Nc3cccc(Cl)c3)C(=O)NC2=O)c1` [SB-341556]: the “%Inh” value was 19%. On the same count and under the same terms, next, `CCn1c(-c2nonc2N)nc2cncc(CNC3CCNCC3)c21.Cl` [SB-747651]: 25%; `Cn1ccc2ncnc(Oc3ccc(NC(=O)Nc4cncc(C(F)(F)F)c4)c(Cl)c3)c21`: 0%; `CN(c1ccccc1CNc1nc(Nc2ccc3c(c2)CC(=O)N3)ncc1C(F)(F)F)S(C)(=O)=O`: 3%. With `COc1cccc(CNC(=O)NC2CCN(c3ccnc(Nc4cc(OC)c(OC)c(OC)c4)n3)C2)c1` (stereo not shown) [GSK1379765], the “%Inh” value turned out to be 19%. Same read-out and setting: in the case of `COc1cc(Nc2nccc(N3CCC(NC(=O)c4cccc(C#N)c4)C3)n2)cc(OC)c1OC` (stereo not shown) [GSK1379751] it was 22%; in that of `COc1cc2nccc(Nc3ccc(Oc4ccccc4)cc3)c2cc1OC.Cl` [GI261656], 0%.

Take `O=C(Nc1cccc(C(F)(F)F)c1)c1cccc(Oc2ccc3nccn3n2)c1`: the “%Inh” value was 35%. The same measure, in the same setting: next, `Nc1nccc(-c2ccc3c(N)n[nH]c3c2)n1` [GSK1034945]: 25%.

Regarding `C[C@@H](Oc1cc(-n2cnc3cc(-c4cnn(C)c4)ccc32)sc1C(N)=O)c1ccccc1Cl` [GSK580432], the “%Inh” value stood at 13%. Regarding `CCNCC(Cc1ccccc1)NC(=O)c1cc(Br)c(-c2ccnc3[nH]ccc23)s1.Cl.Cl` (stereo not shown) [GSK1383280], the “%Inh” value is 70%.

For the compound `O=C(Nc1ccc(Oc2ccc3nc(NC(=O)C4CC4)cn3n2)c(F)c1)c1cccn(-c2ccccc2)c1=O`, the “%Inh” value worked out at 0%.

For the compound `N#Cc1cccc(C(=O)NC2CCN(c3ccnc(Nc4ccc(F)cc4)n3)C2)c1` (stereo not shown) [GSK1379708], the “%Inh” value is reported as 2%.

For `CSc1nccc(-c2c(-c3ccc(F)cc3)ncn2CCCN2CCOCC2)n1.Cl` [SB-217146], the “%Inh” value is 6%.

For the compound `COc1cccc(OC)c1C(=O)Nc1cccc(-c2nn3ccccc3c2-c2ccnc(Nc3cccc(F)c3)n2)c1` [GSK361065], the “%Inh” value is on record as 0%.

`O=C(NOCC1CC1)c1cc(Br)c(F)c(F)c1Nc1ccc(I)cc1Cl`: the “%Inh” value is recorded as 0%. The same measure, in the same setting: in the case of `Cc1ccc(CC(=O)N2CCc3cc(-c4cn(C)c5ncnc(N)c45)ccc32)cc1` [GSK2634758] it was 7%; in that of `CC(C)c1nc(-c2cccc(NS(=O)(=O)c3ccccc3)c2)c(-c2ccnc(Nc3ccc4c(c3)CN(C)CC4)n2)s1` [GSK1649598], 43%.

As to `Cc1ccc(C(=O)Nc2ccc(Oc3ccc4nc(NC(=O)C5CC5)cn4c3)c(F)c2)c(=O)n1-c1ccccc1`, the “%Inh” value was 0%. On the same count and under the same terms, next, `c1ccc(Oc2ccc(Nc3ccnc4ccc(-c5ccccn5)cc34)cc2)cc1` [GW407034]: 60%.

On to `O=C(Nc1n[nH]c2cc(-c3ccco3)ccc12)C1CC1` [SB-737447], for which the “%Inh” value is given as 23%. Consider `C[C@@H]1CNc2c(sc3ccc4nc(-c5ccc(O)cc5)ccc4c23)C(=O)N1`, for which the “%Inh” value came out at 32%.

In the case of `CCn1c(-c2nonc2N)nc2cncc(Br)c21` [SB-738004], the “%Inh” value was 8%. On the same count and under the same terms, in the case of `CS(=O)c1ccc(-c2coc3ccc(-c4n[nH]c(=O)o4)cc23)cc1` (stereo not shown) it was 85%; in that of `CN1CCN(CCCNc2nccc(-c3c(-c4ccc(F)cc4)nn4cc(C(N)=O)ccc34)n2)CC1` [GW622475], 23%. Same read-out and setting: in the case of `CC(C(=O)NC1CCN(c2ccnc(Nc3ccc(F)cc3)n2)C1)c1ccc(Cl)cc1` (stereo not shown) [GSK1379713] it was 7%.

Regarding `CC(=O)c1c(-c2ccncc2)[nH]c(-c2ccncc2)c1C` [GW493036], the “%Inh” value is listed as 10%. On to `CS(=O)(=O)c1cccc(CNc2nc(Nc3ccc4c(c3)[C@@H]3C[C@@H]4CNC3=O)ncc2C(F)(F)F)c1`, for which the “%Inh” value was 81%. The same measure, in the same setting: in the case of `FC(F)(F)c1cc(Br)cc(Nc2nccc(-c3cnn4ncccc34)n2)c1` [GW810578] it was 0%; in that of `CC(=O)Nc1ccc(-c2cc3ncnc(SCC(=O)O)c3s2)cc1`, 22%.

For `NC(=O)Nc1sc(-c2ccc(F)cc2)cc1C(N)=O` [GW789449], the “%Inh” value was determined as 16%.

As for `CN(c1cccc(CNc2nc(Nc3ccc4c(c3)CC(=O)N4)ncc2C(F)(F)F)c1)S(C)(=O)=O`, the “%Inh” value came out at 48%. `COC(=O)Nc1nc2cc(Oc3ccc(NC(=O)Nc4cc(C(F)(F)F)ccc4Cl)cc3)ccc2[nH]1.Cl` [GW697465]: the “%Inh” value was 1%.

In the case of `COc1ccc(Nc2nccc(N3CCC(NC(=O)c4cccc(C#N)c4)C3)n2)cc1` (stereo not shown) [GSK1379730], the “%Inh” value is recorded as 6%. Same read-out and setting: next, `Cc1ccc(Nc2ccnc(Nc3ccc4c(c3)CS(=O)(=O)C4)n2)cc1O.Cl` [GW579362]: 55%; `Cl.Cl.NC[C@H](CC1CCCCC1)NC(=O)c1ccc(-c2ccnc3[nH]ccc23)s1` [GSK1581428]: 88%. As to `Cc1n[nH]c2cc(Nc3ccnc(Nc4cccc(CN5CCOCC5)c4)n3)ccc12` [GW682569], the “%Inh” value was determined as 0%.

The values above are taken from paper PMC5540273 (PLoS ONE, 2017).
